# The supplement of paper PMC12532568
# Counter-ions that a name gives are not always drawn.
# Test system: Danio rerio larvae Tg(actc1b:ZsGreen-LC3), 3 dpf
# Test: LC3 puncta relative area vs vehicle, with NH4Cl (autophagic flux) (log2 fold change); higher = more autophagy
# Settings: 10 µM; treatment time 16 h; NH4Cl: + 100 mM, 4 h
# Method: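 Transgenic Tg(actc1b:ZsGreen-map1lc3) zebrafish larvae (2 dpf) were treated for 16 h with Tocris library compounds at 10 µM (n = 12 larvae per compound). Skeletal-muscle LC3 puncta area relative to body area was measured by high-content confocal imaging before and after 4 h of 100 mM NH4Cl (autophagic flux), normalised to vehicle (DMSO), and reported as log2 fold change.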
row,SMILES,LC3 puncta (log2)
1,Fc1ccc(C(c2ccc(F)cc2)N2CCN(C/C=C/c3ccccc3)CC2)cc1 [Flunarizine dihydrochloride],0.536
2,CC(C)[C@H]1CC[C@H](C(=O)N[C@H](Cc2ccccc2)C(=O)O)CC1 [Nateglinide],0.54
3,O=C(OCCN1CCOCC1)C1(c2ccccc2)CCCCC1 [PRE-084 hydrochloride],0.339
4,O=C1CC2(CCCC2)CC(=O)N1CCCCNCC1COc2ccccc2O1 (stereo not given),-0.368
5,O=C(O)c1cc(O)c2ccc(Cl)cc2n1 [7-Chlorokynurenic acid],0.316
6,"O=C(O)c1cc(=O)c2c(Cl)cc(Cl)cc2[nH]1 [5,7-Dichlorokynurenic acid]",0.00257
7,CCCCCCN(CCCCCC)C(=O)Cc1c(-c2ccc(Cl)cc2)[nH]c2ccc(Cl)cc12,0.58
8,N[C@@H](CSS(=O)(=O)O)C(=O)O [S-Sulfo-L-cysteine sodium salt],0.324
9,C1COC(NC(C2CC2)C2CC2)=N1 [Rilmenidine hemifumarate],0.305
10,CCCCOc1cc(CC2CNC(=O)N2)ccc1OC (stereo not given),0.0673
11,COc1ccccc1N1CCN(CC(O)COc2cccc3ccccc23)CC1 (stereo not given) [Naftopidil dihydrochloride],0.195
12,COc1ccc([C@@H]2Sc3ccccc3N(CCN(C)C)C(=O)[C@@H]2OC(C)=O)cc1 [Diltiazem hydrochloride],0.194
13,NC(C(=O)O)c1cc(O)cc(O)c1 (racemic),0.022
14,CC(C)(Oc1ccc(Cl)cc1)C(=O)O [Clofibric acid],0.77
15,NC(=O)OCC(COC(N)=O)c1ccccc1 [Felbamate],-0.777
16,C/N=C(/NC#N)NCCSCc1csc(NC(=N)N)n1 [Tiotidine],0.667
17,COC(=O)C1=C(C)NC(C)=C(C(=O)OCCSc2ccccc2)C1C (stereo not given),0.664
18,NCC(O)(CS(=O)(=O)O)c1ccc(Cl)cc1 (stereo not given) [2-Hydroxysaclofen],0.449
19,CCCC[C@@H](C=O)NC(=O)[C@H](CC(C)C)NC(=O)OCc1ccccc1 [Calpeptin],1.29
20,O=C(O)C1=CCCNC1 [Guvacine hydrochloride],0.136

row,SMILES,LC3 puncta (log2)
1,NC(N)=Nc1ccc(Cl)cc1 [4-Chlorophenylguanidine hydrochloride],0.148
2,CC(Cc1ccc(O)c(O)c1)(NN)C(=O)O [(S)-(-)-Carbidopa],0.219
3,Cc1ccc2c(c1)c1c3n2CCNC3CCC1 (stereo not given) [Pirlindole mesylate],0.527
4,CCC(C)N(C)C(=O)c1cc2ccccc2c(-c2ccccc2Cl)n1 (stereo not given),0.363
5,"O=C1CN(/N=C/c2ccc(-c3ccc([N+](=O)[O-])cc3)o2)C(=O)N1 [Dantrolene, sodium salt]",0.404
6,"COC(=O)/C=C/c1cc(O)ccc1O [Methyl 2,5-dihydroxycinnamate]",0.332
7,COc1ccc(CCN(C)CCc2ccc(OC)c(OC)c2)cc1OC [YS-035 hydrochloride],0.374
8,COc1cc(N)c(Cl)cc1C(=O)OCCCN1CCCCC1,0.449
9,N[C@H]1CCN(O)C1=O,0.023
10,CC(C)NC[C@@H](O)COc1cccc2ccccc12 [(R)-(+)-Propranolol hydrochloride],-0.318
11,CN(C)CCCn1cc(C2=C(c3c[nH]c4ccccc34)C(=O)NC2=O)c2ccccc21,0.575
12,N[C@H](C(=O)O)c1cc(O)cc(O)c1,0.736
13,Nc1nc2ccc(OC(F)(F)F)cc2s1 [Riluzole],0.631
14,CC(C)(C)NC[C@H](O)COc1nsnc1N1CCOCC1 [(S)-Timolol maleate],0.785
15,NS(=O)(=O)c1cc2c(cc1Cl)NC(C1CC3C=CC1C3)NS2(=O)=O (stereo not given) [Cyclothiazide],0.416
16,O=[N+]([O-])c1cc2nc(O)c(O)nc2cc1[N+](=O)[O-],0.11
17,O=C1CC2(CCCC2)CC(=O)N1CCNCC1COc2ccccc2O1 (stereo not given),0.515
18,NS(=O)(=O)c1cccc2c1c([N+](=O)[O-])cc1nc(O)c(O)nc12,0.16
19,O=C(O)C=C1CCCc2ccccc2C1O (stereo not given),-0.285
20,Clc1cccc(Nc2nnc(-c3ccccc3)c3ccccc23)c1,0.446
